Bioassay records: PubChem BioAssay, National Center for Advancing Translational Sciences (NCATS)
Compounds with a hit are over-represented: about 11% of the library has one in this group of screens.
NPR1 antag: human Npr1 receptor antagonism. 76,000 tested, 1.6% active. HEK293 hNpr1 GloSensor cGMP, ANP-stimulated luminescence. P16066. Potency, µM (series often up to 46.3 µM), for inactives: at the highest dose activity change, negative = inhibition, actives largely listed as inhibitors; calls by dose curve; further: nearly all actives have a fitted effect of over 60% in size
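HEK293 cells stably expressing human Npr1 and cGMP GloSensor pGS-40F, loaded 2 h with 2% GloSensor reagent, given compound 30 min at room temperature. Luminescence read before and 20 min after 0.1 nM hNppA.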
Luciferase inh: inhibitors of firefly (Photinus pyralis) luciferase; 76,000 tested, 2.5% active; AID 1347043; purified P. pyralis luciferase, luminescence, biochemical; Potency, µM (top dose mostly 115 µM), actives largely listed as inhibitors; further: nearly all actives have a fitted effect of over 65% in size
Target sequence (P08659 whole entry, looked up): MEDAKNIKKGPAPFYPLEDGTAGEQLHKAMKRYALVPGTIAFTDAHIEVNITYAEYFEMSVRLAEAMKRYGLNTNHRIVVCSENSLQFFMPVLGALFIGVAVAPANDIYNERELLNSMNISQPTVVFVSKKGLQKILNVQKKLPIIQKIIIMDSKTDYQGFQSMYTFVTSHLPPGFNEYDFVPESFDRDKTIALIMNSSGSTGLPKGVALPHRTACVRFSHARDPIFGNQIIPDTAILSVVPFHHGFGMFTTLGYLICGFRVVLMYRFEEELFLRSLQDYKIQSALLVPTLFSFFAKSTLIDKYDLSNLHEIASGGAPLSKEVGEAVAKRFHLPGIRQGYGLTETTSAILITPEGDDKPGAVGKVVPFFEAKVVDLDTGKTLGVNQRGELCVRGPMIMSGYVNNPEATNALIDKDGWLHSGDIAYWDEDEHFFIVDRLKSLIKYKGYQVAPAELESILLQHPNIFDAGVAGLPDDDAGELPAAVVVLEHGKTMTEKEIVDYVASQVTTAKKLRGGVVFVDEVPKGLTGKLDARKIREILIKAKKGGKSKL
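Inhibitors were tested against purified firefly luciferase in a biochemical, low-substrate format (both substrates at 10uM) and luminescence measured with a CCD imager.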
3T3 cytotox: NIH 3T3 cell cytotoxicity; AID 1345082; NIH 3T3 viability, CellTiter-Glo ATP luminescence, 48-72 h; 94,000 tested, 4.3% active; Potency, µM (top dose mostly 96.7 µM), for the others: at the top dose activity change, negative = cytotoxicity, hits mostly inhibitors; further: nearly all actives have a fitted effect of over 55% in size
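Cells were seeded at 400 per well, treated with pin-transferred compound, and kept 48 or 72 hr at 37 °C before CellTiter-Glo addition and luminescence imaging of cellular ATP.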
HEK cytotox: kills HEK 293 cells; HEK 293 viability, ATP luminescence (CellTiter-Glo), 48-72 h; Potency, µM (highest dose often 115 µM), inactives show top-dose activity change, negative = cytotoxicity, usual class: inhibitors; 94,000 tested, 6.6% active; AID 1345083; further: nearly all actives have a fitted effect of over 60% in size
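Cytotoxicity was scored by loss of ATP-coupled luminescence (CellTiter-Glo) in HEK 293 cells. Compound treatment ran 48 or 72 hr at 37 degree Celsius, 5% CO2, 95% humidity.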
* hit, by the source's call; i = inactive; ? = inconclusive; nt = no result shown; [ ] = another dose, or the depositor's remark. Unless noted, the call rests on the fitted dose curve; in most records, active means well fitted curve in the direction sought with a large enough effect; inconclusive means small, poorly fitted or top-dose-only effect, or another doubt; inactive means no such curve, though single readings can be large; an effect the other way counts as inactive or inconclusive. On the % scale 0 is the no-effect control and ±100 the full control effect; potency means the concentration at half of the fitted maximal effect.

SMILES	NPR1 antag	Luciferase inh	3T3 cytotox	HEK cytotox
COc1ccc(CN(Cc2ccc(OC)cc2)C[C@H]2C[C@@H]3CCN2C[C@@H]3c2cc(C3CCCC3)nn2C)cc1	1.5%	i	20µM*	25.1µM*
COc1cc2c(cc1OCC1CC1)NC(=O)C21CCN(C(=O)c2cccc(C#N)c2)CC1	0.1%[70.6 µM]	i	?	79.4µM*
CC(C)(C)CC(=O)N1C[C@@H]2C[C@H](C1)c1ccc(NC(=O)c3ccco3)c(=O)n1C2	0.1%[70.6 µM]	i	4.5%[174 µM]	-0.8%[172 µM]
COc1ccccc1-c1cc([C@H]2CN3CC[C@H]2C[C@@H]3COC(=O)Nc2ccc(C(C)C)cc2)nc(C)n1	-26.4%	17.8µM*	?	5.01µM*
O=C(c1ccco1)N1[C@H]2CC[C@@H]1c1cnc(-c3ccc(F)cc3)nc1C2	?	i	-25.6%	44.7µM*
O=[N+]([O-])c1ccc(Cl)nc1N1CC2CCC(C1)N2CC(F)(F)F	nt	nt	?	39.8µM*
CSc1cccc(NC(=O)NC[C@H]2C[C@@H]3CCN2C[C@@H]3CN2CCN(c3ccccc3)CC2)c1	-1.5%	i	20µM*	22.4µM*
C=C[C@H]1CN2CC[C@H]1C[C@@H]2CNC(=O)Nc1ccc(Br)cc1	-5.6%[70.6 µM]	i	?	56.2µM*
COc1ncc(-c2cnc3[nH]cc(CC(=O)N4CCN(C)CC4)c3c2)cn1	-11.6%[70.6 µM]	i	?	i
COc1cc2c(cc1OCC1CC1)NC(=O)C21CCN(Cc2ccncc2)CC1	4.4%[70.6 µM]	i	-26.2%[138 µM]	?
COc1ccccc1-c1cc([C@H]2CN3CC[C@H]2C[C@@H]3COC(=O)Nc2ccccc2)n(C)n1	-2.3%	i	?	?
C=C[C@H]1CN2CC[C@H]1C[C@@H]2CNCc1cccc(Cl)c1	-13.7%[70.6 µM]	i	?	?
O=C(NC1CCCCC1)[C@H]1CN2CC[C@H]1C[C@@H]2Cn1cc(CCO)nn1	1.1%[70.6 µM]	i	4.7%[174 µM]	i
Cn1nc(-c2cccs2)cc1[C@H]1CN2CC[C@H]1C[C@@H]2COC(=O)Nc1ccccc1	-16.0%[70.6 µM]	i	35.5µM*	44.7µM*
COc1ccc(-c2cc([C@H]3CN4CC[C@H]3C[C@@H]4COC(=O)Nc3ccccc3)n(C)n2)cc1	-6.5%	i	20µM*	?
CC[C@H]1CN2CC[C@H]1C[C@@H]2CNC(=O)c1ccc(-c2ccccc2)cc1	2.1%[70.6 µM]	i	?	89.1µM*
CN1CCN(C(=O)Cc2c[nH]c3ncc(-c4cccc(F)c4)cc23)CC1	2.6%[70.6 µM]	i	?	-17.9%[172 µM]
C=C[C@H]1CN2CC[C@H]1C[C@@H]2CNC(=O)Nc1cc(OC)cc(OC)c1	-0.2%[70.6 µM]	i	?	-4.5%[172 µM]
O=C1CC2CCN(CC3CCNC3)CC2CCN1 (stereo unspecified)	nt	nt	-1.0%[174 µM]	-2.4%[230 µM]
COc1ccc(-c2cn(C[C@H]3C[C@@H]4CCN3C[C@@H]4C(=O)N3CCOCC3)nn2)cc1	5.2%[70.6 µM]	i	-4.0%[174 µM]	-9.8%[172 µM]
O=C(NC[C@H]1C[C@@H]2CCN1C[C@@H]2CN1CCN(c2ccccc2)CC1)Nc1ccccc1	4.4%[70.6 µM]	i	?	?
O=C1Nc2ccccc2CNC12CCN(Cc1ccncc1)CC2	nt	nt	4.3%	i
CN1CCN(C(=O)Cc2c[nH]c3ncc(-c4cccc(Cl)c4)cc23)CC1	-23.4%[70.6 µM]	i	50.1µM*	89.1µM*
Cc1ccc(C(=O)NC[C@H]2C[C@@H]3CCN2C[C@@H]3c2cc(-c3ccccc3)nn2C)cc1	5.1%[70.6 µM]	i	?	?
CCOC(=O)[C@H]1CN(C(=O)c2ccc(C)cc2)[C@]2(C)C(=O)N(CCOC)c3ccccc3[C@H]12	nt	nt	?	-12.2%
SMILES	NPR1 antag	Luciferase inh	3T3 cytotox	HEK cytotox
CCNC(=O)NC[C@H]1C[C@@H]2CCN1C[C@@H]2c1cc(C2CCCCC2)nn1C	-2.6%[70.6 µM]	i	?	?
CCc1cnc(N2CCC3(CC2)C(=O)Nc2cc(OCC4CC4)c(OC)cc23)nc1	6.5%[70.6 µM]	i	100µM*	112µM*
Cc1ccccc1S(=O)(=O)N1[C@H]2CC[C@@H]1c1cnc(-c3ccccc3)nc1C2	?	i	?	25.1µM*
CN1CCN(C[C@H]2CN3CC[C@H]2C[C@@H]3CNS(=O)(=O)c2ccccc2)CC1	2.8%[70.6 µM]	i	-23.4%[174 µM]	-3.5%[172 µM]
COc1ccc(CNC[C@H]2C[C@@H]3CCN2C[C@@H]3c2cc(-c3ccc(F)cc3)nn2C)cc1	0.9%[70.6 µM]	i	89.1µM*	44.7µM*
CC[C@H]1CN2CC[C@H]1C[C@@H]2CNC(=S)Nc1ccc(C)cc1Br	-18.4%[70.6 µM]	i	44.7µM*	?
Cc1nc(-c2cccs2)cc([C@H]2CN3CC[C@H]2C[C@@H]3COC(=O)Nc2ccc(C(C)C)cc2)n1	?	?	8.91µM*	5.62µM*
O=C1NCCCCCCN(Cc2ccncc2)[C@@H]2CN(C(=O)COc3ccc(F)cc3)CC[C@@H]12	6.6%	i	35.5µM*	-4.7%
C#C[C@H]1CN2CC[C@H]1C[C@@H]2CNC(=O)c1ccc(-c2ccccc2)cc1	0.9%[70.6 µM]	i	112µM*	89.1µM*
Cn1nc(-c2ccccc2)cc1[C@H]1CN2CC[C@H]1C[C@@H]2CNC(=O)Nc1cccc(C#N)c1	4.7%	i	-21.0%	-27.7%
CCC(CC)c1cc([C@H]2CN3CC[C@H]2C[C@@H]3CNC(=O)CSCC(=O)O)nc(-c2ccncc2)n1	0.6%	i	?	?
O=C(Nc1ccc2n(c1=O)C[C@H]1C[C@@H]2CN(C(=O)NC2CCCCC2)C1)c1ccco1	1.9%[70.6 µM]	i	89.1µM*	-13.2%[172 µM]
COc1ncc(-c2cc3c(cc2OC)C2(CCN(C(C)=O)CC2)C(=O)N3)cn1	3.1%[70.6 µM]	i	44.7µM*	-9.2%[172 µM]
O=c1c(-c2cccs2)ccc2n1C[C@H]1C[C@@H]2CN(C2CCOCC2)C1	-0.7%[70.6 µM]	i	-26.7%[174 µM]	-19.2%[172 µM]
COc1ccccc1-c1cc([C@H]2CN3CC[C@H]2C[C@@H]3COC(=O)Nc2ccc(C(C)C)cc2)n(C)n1	-1.0%	i	22.4µM*	28.2µM*
COc1cncc(CN2CCC3(CC2)C(=O)Nc2cc(Oc4ccccc4)c(OC)cc23)c1	-26.5%	i	?	35.5µM*
FC(F)(F)CN1C2CCC1CN(c1nnc(Cl)c3ccccc13)C2	nt	nt	?	79.4µM*
COc1ccc(-c2cc([C@H]3CN4CC[C@H]3C[C@@H]4CNC(=O)c3cccs3)n(C)n2)cc1OC	-2.6%	i	?	?
C#C[C@H]1CN2CC[C@H]1C[C@@H]2COC(=O)NCCC	-0.4%[70.6 µM]	i	-28.9%[230 µM]	?
CCC(CC)c1cc([C@H]2CN3CC[C@H]2C[C@@H]3CNS(C)(=O)=O)nc(-c2ccncc2)n1	1.6%	i	-14.8%	-10.3%
COc1ccccc1-c1cc([C@H]2CN3CC[C@H]2C[C@@H]3COC(=O)Nc2ccccc2)nc(C)n1	-1.2%	i	?	?
C=C[C@H]1CN2CC[C@H]1C[C@@H]2CNC(=O)c1cc(OC)c(OC)c(OC)c1	2.5%[70.6 µM]	i	44.7µM*	?
COc1cc2c(cc1OCC1CC1)NC(=O)C21CCN(c2cc(NC3CC3)ncn2)CC1	-8.7%[70.6 µM]	i	25.1µM*	89.1µM*
COc1ccccc1-c1cc([C@H]2CN3CC[C@H]2C[C@@H]3CNS(C)(=O)=O)n(C)n1	6.8%[70.6 µM]	i	-13.1%[174 µM]	i
COCCN1C(=O)CS(=O)(=O)C12CCNCC2	2.6%	i	-6.8%	-9.3%
